# Measured values reported in PubChem BioAssay (Tox21).
# Several values for one entry are separate records, joined by “and”; a condition that tells them apart may be missing. Equal entries are not always repeated. Inconclusive results are not listed. Where a call stands in place of a potency, no number is given. The source holds several records for some structures; these can differ, active in one and inactive in another. Activity calls are given as the source filed them. Unless noted, calls come from the whole dose curve.
# How the values were obtained:
# [1] = target: Glucocorticoid receptor (Homo sapiens) (UniProt P04150); experiment: qHTS assay to identify small molecule antagonists of the glucocorticoid receptor (GR) signaling pathway (AID 720692; active = well fitted inhibition curve with a large enough effect in the signal ratio in the repeat runs, not every such curve was filed as active; the % refers to the signal ratio; note: potency is the fitted concentration of half-maximal effect)
# Summary of the method: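 Cells plated, rested 4 h at 37 C/5% CO2; compounds in DMSO pin-transferred; dexamethasone added to 5 nM final; 18 h at 37 C; B/G FRET substrate added, 2 h room temperature; fluorescence measured.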
# [2] = qHTS assay to identify small molecule agonists of the estrogen related receptor signaling pathway with the pleiotropic PPARgamma coactivator (PGC) from Tox21 10K library (AID 1224842; active = well fitted curve in the direction sought with a large enough effect in the repeat runs; an effect the other way counts as inactive or inconclusive; note: nearly all actives have a fitted effect of over 15% in size; note: potency is the fitted concentration of half-maximal effect)
# Summary of the method: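 PGC/ERR reporter cell line, 2,000 cells per well, incubated 6 h at 37 C before 23 nL compound in DMSO was added. After 18 h at 37 C, One-Glo luminescence read following 30 min at room temperature.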
# [3] = qHTS assay to identify small molecule agonists of H2AX (AID 1224845; active = well fitted activation curve with a large enough effect in the signal ratio in the repeat runs, not every such curve was filed as active; the % refers to the signal ratio; note: potency is the fitted concentration of half-maximal effect)
# Summary of the method: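 Wild-type CHO-K1 cells, plated overnight, exposed 3hr at 37C to 15 concentrations (0.76% DMSO final). Lysed, then HTRF anti-pH2AX (S139) cryptate and anti-H2AX-d2 antibodies, 24 hr room temperature; 665/620 nm emission read.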
# [4] = qHTS assay to identify small molecule agonists of the estrogen related receptor (ERR) signaling pathway from Tox21 library (AID 1224849); settings: ERR reporter cell line, ONE-Glo luciferase, 18 h; note: nearly all actives have a fitted effect of over 15% in size
# Summary of the method: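 Agonist signal is luciferase luminescence from an ERR reporter cell line treated 18 h at 37 C with DMSO-dissolved compounds, read 30 min after ONE-Glo addition at room temperature.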
# [5] = Caspase-3/7 induction in HepG2 cells by small molecules, qHTS assay (AID 1346978; active = well fitted curve in the direction sought with a large enough effect in the repeat runs; an effect the other way counts as inactive or inconclusive; note: nearly all actives have a fitted effect of over 15% in size)
# Summary of the method: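 Wild-type HepG2 cells, 2,000/well, settled 5 hr at 37 C and 5% CO2, then compound-treated for 17 hr; caspase-3/7 activity read by luminescent Caspase-Glo 3/7 after 30 min at room temperature.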
# [6] = target: Acetylcholinesterase (Homo sapiens) (UniProt P22303); experiment: Acetylcholinesterase (AChE) small molecule antagonists: colormetric cell-based qHTS assay (AID 1347395); note: nearly all actives have a fitted effect of over 30% in size; note: potency is the fitted concentration of half-maximal effect
# Summary of the method: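 SH-SY5Y cells attached overnight, exposed to compound 30 min at 37 C, then given DTNB/acetylthiocholine; after 90 min at 37 C, colorimetric thiocholine read gives cellular AChE activity.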
# [7] = target: Acetylcholinesterase (Homo sapiens) (UniProt P22303); experiment: Acetylcholinesterase (AChE) small molecule antagonists: enzyme-based qHTS assay (AID 1347397); settings: Potency: AChE enzyme activity inhibition; outcome: AChE enzyme activity inhibition; note: nearly all actives have a fitted effect of over 55% in size
# Summary of the method: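 Recombinant human AChE (50 mU/mL) preincubated with compound 30 min at room temperature; acetylthiocholine plus DTNB then added, and thiocholine formation read colorimetrically after 10 min at room temperature. DMSO served as vehicle control.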
# [8] = target: Acetylcholinesterase (Homo sapiens) (UniProt P22303); experiment: Acetylcholinesterase (AChE) small molecule antagonists: fluorescence cell-based qHTS assay (AID 1347398); settings: Potency: AChE activity; outcome: AChE activity; note: nearly all actives have a fitted effect of over 50% in size
# Summary of the method: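 SH-SY5Y cells (2000/well), attached overnight, incubated with compound 30 min at 37 C. Acetylthiocholine plus Thiolite Green then added for 40 min at room temperature. Thiocholine fluorescence (Ex/Em 490/520 nm) reports cellular AChE activity.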
# [9] = target: Acetylcholinesterase (Homo sapiens) (UniProt P22303); experiment: Acetylcholinesterase (AChE) small molecule antagonists: enzyme-based qHTS assay with human liver microsomes (AID 1347399); settings: Potency: qHTS inhibition; outcome: qHTS inhibition; note: nearly all actives have a fitted effect of over 60% in size
# Summary of the method: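 Recombinant human AChE (50 mU/mL in the enzyme mix) and human liver microsomes (0.25 mg/mL final) were preincubated with compound and NADPH (0.25 mg/mL final) for 30 min at 37 C. Acetylthiocholine/DTNB was then added; thiocholine was read colorimetrically after 10 min at room temperature.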
# [10] = qHTS assay to identify small molecule agonists of the estrogen related receptor (ERR) signaling pathway (AID 1224820; active = well fitted curve in the direction sought with a large enough effect in the repeat runs; an effect the other way counts as inactive or inconclusive)
# Summary of the method: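 ERR reporter cell line (from NTP), 2,000 cells/well, incubated 6 h before compound addition, then 18 h at 37 C. Luminescence measured 30 min after One-Glo reagent at room temperature.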
# [11] = test system: estrogen-related receptor alpha (ERRalpha) with PGC-1alpha coactivator, human; experiment: qHTS assay to identify small molecule antagonists of the estrogen related receptor signaling pathway with the pleiotropic PPARgamma coactivator (PGC) (AID 1224821); note: nearly all actives have a fitted effect of over 50% in size; note: potency is the fitted concentration of half-maximal effect
# Summary of the method: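 PGC/ERR reporter cell line, plated 6 h before compound addition, then exposed 18 h at 37 °C. Luciferase activity read by luminescence 30 min after One-Glo addition; decrease indicates antagonism.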
# [12] = qHTS assay to identify small molecule antagonists of the estrogen related receptor signaling pathway with the pleiotropic PPARgamma coactivator (PGC) cell viability counter screen (AID 1224822; active = well fitted curve in the direction sought with a large enough effect in the repeat runs; an effect the other way counts as inactive or inconclusive;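 note: viability read after 17.5 h compound exposure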)
# Summary of the method: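 Seed PGC/ERR cells (2,000/well); incubate 6 h at 37 C/5% CO2; pin-transfer compounds in DMSO; incubate 17.5 h at 37 C; add CellTiter-Fluor; after 30 min read fluorescence.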
# [13] = qHTS assay to identify small molecule agonists of the estrogen related receptor signaling pathway with the pleiotropic PPARgamma coactivator (PGC) (AID 1224823; active = well fitted curve in the direction sought with a large enough effect in the repeat runs; an effect the other way counts as inactive or inconclusive)
# Summary of the method: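 PGC/ERR reporter cells seeded 6 h, then exposed to compounds (23 nL in DMSO) for 18 h at 37 C. One-Glo luciferase luminescence read after 30 min at room temperature.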
# [14] = qHTS assay for small molecule agonists of the p53 signaling pathway (AID 651631); note: nearly all actives have a fitted effect of over 15% in size
# Summary of the method: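 HCT-116 cells carrying a beta-lactamase reporter under p53 response elements were dosed with compound for 16 h at 37 °C. LiveBLAzer B/G FRET substrate was then added for 2 h at room temperature, and fluorescence intensity was read to detect pathway agonism.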
# [15] = at 92.4 µM (top of the series) unless noted
# Sequence of Acetylcholinesterase (Homo sapiens) (P22303 whole entry, looked up): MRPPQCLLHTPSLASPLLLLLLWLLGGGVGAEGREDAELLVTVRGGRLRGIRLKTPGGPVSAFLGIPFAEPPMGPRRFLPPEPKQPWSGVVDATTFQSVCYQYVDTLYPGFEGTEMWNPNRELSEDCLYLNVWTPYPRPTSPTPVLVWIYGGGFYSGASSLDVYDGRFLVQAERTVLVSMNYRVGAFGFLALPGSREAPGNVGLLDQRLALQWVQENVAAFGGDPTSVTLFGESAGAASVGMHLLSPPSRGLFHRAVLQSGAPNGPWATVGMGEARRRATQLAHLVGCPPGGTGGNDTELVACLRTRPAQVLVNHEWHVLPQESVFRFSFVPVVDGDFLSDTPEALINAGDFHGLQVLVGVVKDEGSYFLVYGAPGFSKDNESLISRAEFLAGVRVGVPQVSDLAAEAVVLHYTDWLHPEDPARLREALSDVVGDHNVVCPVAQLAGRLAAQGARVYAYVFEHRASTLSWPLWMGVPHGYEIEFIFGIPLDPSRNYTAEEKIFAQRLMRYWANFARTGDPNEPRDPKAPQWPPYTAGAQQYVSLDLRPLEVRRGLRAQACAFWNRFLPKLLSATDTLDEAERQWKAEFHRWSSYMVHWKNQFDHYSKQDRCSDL
# Sequence of Glucocorticoid receptor (Homo sapiens) (P04150 whole entry, looked up): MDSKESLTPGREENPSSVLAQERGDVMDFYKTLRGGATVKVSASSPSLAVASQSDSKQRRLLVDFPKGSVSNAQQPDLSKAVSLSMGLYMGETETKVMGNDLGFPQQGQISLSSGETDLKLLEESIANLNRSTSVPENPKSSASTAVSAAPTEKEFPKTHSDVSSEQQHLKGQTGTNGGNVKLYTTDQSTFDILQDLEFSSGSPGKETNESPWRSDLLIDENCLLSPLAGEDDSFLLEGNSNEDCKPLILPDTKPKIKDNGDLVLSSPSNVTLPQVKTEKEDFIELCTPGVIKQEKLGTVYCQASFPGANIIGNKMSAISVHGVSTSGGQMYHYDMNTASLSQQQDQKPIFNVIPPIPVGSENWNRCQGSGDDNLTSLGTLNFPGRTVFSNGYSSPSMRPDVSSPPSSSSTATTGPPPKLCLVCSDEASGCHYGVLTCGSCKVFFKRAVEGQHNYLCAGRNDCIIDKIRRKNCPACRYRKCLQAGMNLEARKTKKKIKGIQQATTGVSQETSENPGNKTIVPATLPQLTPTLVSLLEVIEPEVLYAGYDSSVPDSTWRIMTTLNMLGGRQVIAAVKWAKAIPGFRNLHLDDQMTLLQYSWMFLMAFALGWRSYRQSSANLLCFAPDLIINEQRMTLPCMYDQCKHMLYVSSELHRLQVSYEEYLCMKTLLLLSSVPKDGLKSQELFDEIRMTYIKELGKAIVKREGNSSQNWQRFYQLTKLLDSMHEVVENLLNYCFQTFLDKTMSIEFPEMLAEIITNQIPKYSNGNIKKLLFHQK
smiles,measurement,setting,value
Cc1cccc(C)c1,Potency,[1],inactive
same,Potency,[2],inactive
same,Potency,[3],inactive
same,"activity change, positive = activation",[4]; [15],1.06% (inactive)
same,Potency,[5],inactive
same,Potency,[6],inactive
same,Potency,[7],inactive
same,Potency,[8],inactive
same,Potency,[9],inactive
c1ccc2c(c1)ccc1ncccc12,"activity change, positive = activation",[4]; [15],-4.48% (inactive)
same,Potency,[5],inactive
same,Potency,[6],inactive
same,Potency,[7],inactive
same,Potency,[8],inactive
same,Potency,[9],inactive
N#CC1(O)CCCCC1,Potency,[3],inactive
same,Potency,[6],inactive
same,Potency,[7],inactive
same,Potency,[8],inactive
same,Potency,[9],inactive
CC1=NN=C(c2ccc(N)cc2)c2cc3c(cc2C1)OCO3,Potency,[10],inactive
same,Potency,[11],inactive
same,Potency,[12],inactive
same,Potency,[13],inactive
CC1(C)[C@H](C(=O)OCc2cccc(Oc3ccccc3)c2)[C@@H]1C=C(Cl)Cl,Potency,[6],inactive
same,Potency,[7],inactive
same,Potency,[8],inactive
same,Potency,[9],inactive
CCC1C(=O)OCC1Cc1cncn1C (configuration not stated),Potency,[2],inactive
same,"activity change, positive = activation",[4]; [15],4.65% [at 42.5 µM] (inactive)
same,Potency,[6],inactive
same,Potency,[7],inactive
same,Potency,[8],inactive
same,Potency,[9],inactive
O=P(OC(CCl)CCl)(OC(CCl)CCl)OC(CCl)CCl,Potency,[14],inactive
same,Potency,[2],inactive
same,Potency,[3],inactive
same,Potency,[5],inactive
same,Potency,[6],inactive
same,Potency,[7],inactive
same,Potency,[8],inactive
same,Potency,[9],inactive
Cc1cc([N+](=O)[O-])ccc1N,Potency,[3],inactive
same,Potency,[5],inactive
same,Potency,[6],inactive
same,Potency,[7],inactive
same,Potency,[8],inactive
same,Potency,[9],inactive
NC(N)=NOCCC(N)C(=O)O (configuration not stated),Potency,[10],inactive
same,Potency,[11],inactive
same,Potency,[12],inactive
same,Potency,[13],inactive
NC(=Nc1ccccc1)Nc1ccccc1,Potency,[2],12.2 µM (active)
same,"activity change, positive = activation",[4]; [15],17.6% (active)
same,Potency,[5],inactive
same,Potency,[6],63.3 µM (active) and inactive
same,Potency,[7],inactive
same,Potency,[8],inactive
same,Potency,[9],inactive
c1ccc(CCCN2CCN(CCOC(c3ccccc3)c3ccccc3)CC2)cc1,Potency,[10],inactive
same,Potency,[13],inactive
CC(C)(C)c1cc(C=C(C#N)C#N)cc(C(C)(C)C)c1O,Potency,[10],inactive
same,Potency,[11],0.181 µM (active)
same,Potency,[13],inactive
Nc1ccc(N)c2ccccc12,Potency,[1],24.5 µM (active)
same,"activity change, positive = activation",[4]; [15],-69.5% (inactive)
same,Potency,[5],inactive
same,Potency,[6],inactive
same,Potency,[7],inactive
same,Potency,[8],inactive
same,Potency,[9],inactive
O=C(O)/C=C\C(=O)O,Potency,[14],inactive
same,Potency,[2],inactive
same,"activity change, positive = activation",[4]; at 42.5 µM (top of the series),6.09% (inactive)
same,"activity change, positive = activation",[4]; at 92.4 µM (top of the series),3.24% (inactive) and 1.53% (inactive)
same,Potency,[6],inactive
same,Potency,[7],inactive
same,Potency,[8],inactive
same,Potency,[9],inactive
CNc1ccccc1,Potency,[1],inactive
same,Potency,[3],inactive
same,"activity change, positive = activation",[4]; [15],-1.42% (inactive)
same,Potency,[6],inactive
same,Potency,[7],inactive
same,Potency,[8],inactive
same,Potency,[9],inactive
CCCCCCCCCc1ccc(OCCOCCO)cc1,Potency,[3],inactive
same,Potency,[6],inactive
same,Potency,[7],inactive
same,Potency,[8],inactive
same,Potency,[9],inactive
ClC(Cl)(Cl)c1ccc(C(Cl)(Cl)Cl)cc1,Potency,[3],112 µM (active)
same,Potency,[6],inactive
same,Potency,[7],inactive
same,Potency,[8],inactive
same,Potency,[9],inactive
Cc1ccc([N+](=O)[O-])cc1N,Potency,[14],inactive
same,Potency,[3],inactive
same,Potency,[6],inactive
same,Potency,[7],inactive
same,Potency,[8],inactive
same,Potency,[9],inactive
